# KB-V1 MDR tox – kills drug-selected multidrug resistant KB-V1 cells; Potency, µM (top dose mostly 46.1 µM), most hits filed as cytotoxic; 3.4% of 400,000 active; KB-V1 MDR cells viability, CellTiter-Glo, 72 h; also: nearly all actives have a fitted effect of over 60% in size
#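 KB-V1 MDR subline cells in DMEM (phenol-red free, 10% FBS) exposed to compounds in qHTS concentration series for 72 h at 37 degrees C. Viability read by CellTiter-Glo luminescence; concentration-effect curves fitted after normalization and correction.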
# DT40 TDP1 no CPT – qHTS for Inhibitors of human tyrosyl-DNA phosphodiesterase 1 (TDP1): qHTS in cells in absence of CPT; DT40 Tdp1-/- hTDP1 cells, no CPT, ATP luminescence, 48 h; Potency, µM (highest dose often 46.2 µM), without a hit: at the top dose activity change, negative = growth inhibition, most hits filed as inhibitors; 15% of 420,000 active; AID 686978, 2013; also: nearly all actives have a fitted effect of over 55% in size
#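 DT40 Tdp1-/-;hTDP1 cells, no CPT (DMSO vehicle only), 400 cells/well; compounds pin-transferred; ≥48 hr, 37 °C; CellTiter-Glo 30 min RT dark, luminescence read.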
# HT1080NT lethal – kills 2HG-producing HT-1080-NT fibrosarcoma cells; HT-1080-NT fibrosarcoma viability, CellTiter-Glo ATP luminescence, 48 h; Potency, µM (titrated, usually from 46.1 µM), for the others: at the highest dose activity, negative = less viability, most hits filed as cytotoxic; 1.6% of 360,000 active;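 also: NT is the 2HG producing partner of a matched IDH1 knockdown line; 0% = DMSO-treated cells and -100% = media-only wells without cells; nearly all actives have a fitted effect of over 55% in size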
#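 Compounds were tested in concentration-response format on HT-1080-NT cells for 48 hours at 37 degrees C. Cell viability came from CellTiter-Glo luminescence; curves were classified by r2, response magnitude and activity.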
# TDP1 cell CPT – growth inhibition of DT40 Tdp1-/-;hTDP1 cells with camptothecin (screen for TDP1 inhibitors); chicken DT40 Tdp1-/-;hTDP1 cells + 20 nM CPT, ATP luminescence, 48 h; Potency, µM (doses to about 46.2 µM), without a hit: top-dose activity change, negative = growth inhibition, actives largely listed as inhibitors; 12% of 420,000 active; AID 686979; also: nearly all actives have a fitted effect of over 55% in size
#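 Chicken DT40 Tdp1-/- cells complemented with human TDP1, 400 cells/well, exposed to compounds plus 20 nM camptothecin for at least 48 h at 37 C; viability read as ATP content by CellTiter-Glo luminescence.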
# HT1080 IDH1KD tx – HT-1080 IDH1 knockdown cell toxicity (counter line) | HT-1080 IDH1 knockdown viability, ATP luminescence, 48 h | Potency, µM (highest dose often 46.1 µM), for the others: at the highest dose activity, negative = toxicity, most hits filed as cytotoxic | 2% of 360,000 active | AID 686971;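 also: 0% = DMSO wells and -100% = cell-free medium wells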
#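 IDH1KD HT-1080 cells, 750/well, RPMI + 5% FBS; compound pinned after 2 h settling; 48 h, 37 °C; CellTiter-Glo luminescence; % activity normalised to DMSO and no-cell wells; curves fitted, classed by r2 and efficacy.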
# KB-3-1 cytotox – KB-3-1 parental cell cytotoxicity; 1.4% of 400,000 active; KB-3-1 viability, CellTiter-Glo ATP luminescence, 72 h; Potency, µM (highest dose often 46.1 µM), actives largely listed as cytotoxic; also: nearly all actives have a fitted effect of over 60% in size
#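 KB-3-1 parental drug-naive adenocarcinoma cells in DMEM/10% FBS, incubated 72 h at 37 C with pin-transferred compounds across a concentration series. Viability by CellTiter-Glo luminescence; concentration-response curves fitted after normalization.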
# Starred values were filed as active, the others as inactive; i = inactive; ? = inconclusive; nt = no result given; [ ] = another dose, or the depositor's remark. An excerpt weighted towards active compounds, which were near 19% of everything screened. Calls follow the shape of the dose curve; as a rule, active = well fitted curve in the direction sought with a large enough effect; inconclusive = small, poorly fitted or top-dose-only effect, or another doubt; inactive = no such curve, though single readings can be large; an effect the other way counts as inactive or inconclusive. Unless noted, % is scaled to controls: 0 for no effect and ±100 for the full control effect; potency is read from the fitted curve at half-maximal effect.
SMILES,KB-V1 MDR tox,DT40 TDP1 no CPT,HT1080NT lethal,TDP1 cell CPT,HT1080 IDH1KD tx,KB-3-1 cytotox
CC(c1ccon1)N(C)Cc1cn(Cc2ccccc2)nc1-c1ccc2c(c1)OCO2 (stereo not given),?,?,-2%,18µM*,-1%,i
Cn1cc(/C=C(\C#N)C(=O)Nc2cccc([N+](=O)[O-])c2)c2ccccc21,i,8.2µM*,14%,13µM*,16%,?
C=CC[C@@H](Cc1ccc(F)cc1)C(=O)OC[C@@H]1CCCN1C(=O)[C@@H](CC=C)CC(=O)N[C@H](CO)Cc1ccccc1,?,16µM*,-17%,10µM*,?,i
O=C(/C=C/c1ccccc1Cl)N1CCC(c2nc3ccccc3o2)CC1,nt,21µM*,nt,?,nt,nt
COc1ccc2[nH]c(I)c(CCNC(C)=O)c2c1,nt,4%,nt,1%,nt,nt
COc1ccc(CCNC(=O)c2ccc3c(c2)N(Cc2ccccc2F)C(=O)c2ccccc2S3=O)cc1OC (stereo not given),i,26µM*,nt,15µM*,nt,i
CCOC(=O)N1CCC(NC(=O)C2CCN(C(=O)c3cc4sccc4n3CC)CC2)CC1,i,16µM*,6%,?,-1%,i
Cc1ccc(S(=O)(=O)Oc2ccccc2/C=N/NC(=O)c2nn(C)cc2[N+](=O)[O-])cc1,i,16µM*,2%,?,4%,i
O=C(Nc1ncc(Cc2ccccc2Cl)s1)c1ccc2c(c1)CC(c1ccccc1)OC2=O (stereo not given),i,-28%,nt,-22%,nt,i
COc1ccc(C(=O)NCc2nc(-c3cccc(NC(=O)c4ccc(C)s4)c3)oc2C)cc1,nt,15µM*,nt,0%[9.04 µM],nt,nt
COc1cc(CNCCO)cc(Cl)c1OCc1ccc(Cl)cc1Cl,i,21µM*,21µM*,?,16µM*,i
Cc1ccccc1N1CCN(C(=S)c2ccc(-c3cccc([N+](=O)[O-])c3)o2)CC1,i,-27%,0%,?,-4%,i
O=C(C[n+]1ccccc1Br)c1ccc(O)c(O)c1,i,-6%,nt,12%,nt,?
CCc1ccccc1N(C)C(=O)c1cn(CC(C)C)c(=O)c2cc(OC)c(OC)cc12,i,10µM*,nt,10µM*,nt,i
O=C(CSc1nccn1Cc1ccccc1)Nc1ccc2c(c1)OCCO2,nt,-17%,nt,8%,nt,nt
Cc1nc2c3ccccc3nc(NNC(=O)CCC(=O)N3CCN(c4cccc(C(F)(F)F)c4)CC3)n2n1,i,23µM*,nt,21µM*,nt,?
CCCNC(=O)C1(C)CCCN(C(=O)COc2ccc(Cl)cc2Cl)C1 (stereo not given),?,-26%,-2%,-17%,0%,i
O=C(Cc1cccs1)NCc1ccccc1Br,?,-8%,-1%,-32%,-5%,i
Cc1sc2nc(CSc3ccccc3)nc(N3CCOCC3)c2c1C,i,?,0%,?,-6%,i
CCOc1ccc(C(=O)Nc2cccc(C(=O)O)c2)cc1Cl,?,?,13%,-12%,19%,i
CSc1nsc(SC)c1NC(=O)Nc1ccccn1,15µM*,?,-25%,16µM*,?,i
CCOC(=O)N1CCN(C(=O)C[C@@H]2C[C@@]3(C(=O)OC)CCCCC=C3N(Cc3ccccc3)C2=O)CC1,?,?,17%,?,0%,i
O=C(NCC1CCCO1)c1ccc(CS(=O)(=O)c2ccc(Br)cc2)o1 (stereo not given),i,-8%,0%,?,-1%,i
COc1ccccc1NC(=O)c1ccccc1N(Cc1ccccc1)S(C)(=O)=O,i,?,5%,?,7%,i

# From PubChem BioAssay
